Where “and” joins values, the source holds several entries; their conditions need not be identical. Equal values may be shown once. Records with an inconclusive call do not appear. More than one record can exist for a structure, and the calls need not agree. Calls of active or inactive are those of the source. Unless noted, calls come from the whole dose curve.

A short description of test [1]: Nuclear factor erythroid 2-related factor 2/antioxidant responsive element (Nrf2/ARE) small molecule agonists: qHTS cell viability counter screen in human keratinocytes (AID 1919968; active = well fitted curve in the direction sought with a large enough effect in the repeat runs; an effect the other way counts as inactive or inconclusive; note: nearly all actives have a fitted effect of over 55% in size; note: potency is the fitted concentration of half-maximal effect). The method, boiled down:
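Parallel cytotoxicity read: KeratinoSens HaCaT cells, compound treatment 23 h, viability by CellTiter-Fluor fluorescence 1 h post-reagent.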
Background: qHTS replaces the single test concentration by a dilution series.

Test [2] is described as follows: Nuclear factor erythroid 2-related factor 2/antioxidant responsive element (Nrf2/ARE) small molecule agonists: luciferase reporter gene qHTS assay in human keratinocytes (AID 1919969). Note: nearly all actives have a fitted effect of over 35% in size. Note: potency is the fitted concentration of half-maximal effect.
Test [3] deals with Gonadotropin-releasing hormone receptor (Homo sapiens) (UniProt P30968). As to the kind of experiment: Human gonadotropin-releasing hormone receptor (GnRHR) small molecule agonists, calcium flux assay in GnRHR-HEK293 cells (AID 1920063). Note: nearly all actives have a fitted effect of over 35% in size. Note: potency is the fitted concentration of half-maximal effect. The gist of the method:
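Calcium flux, agonist mode, human GnRHR stably integrated in HEK293; dye 1 h at 37 C before compound; Ex/Em=480/540 kinetic read, 3 min; 15 concentrations, triplicate.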

The target of test [4] is KiSS-1 receptor (Homo sapiens) (UniProt Q969F8). The test is described as follows: Human kisspeptin (KISS1R) small molecule agonists, calcium flux assay in KISS1R-HEK293 cells (AID 1920064; active = well fitted curve in the direction sought with a large enough effect in the repeat runs; an effect the other way counts as inactive or inconclusive; note: potency is the fitted concentration of half-maximal effect). The gist of the method: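 Triplicate 15-concentration series were applied to dye-loaded human KISS1R HEK293 cells, and agonist-evoked calcium fluorescence was captured for 3 min.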
Test [5] is described as follows: G protein-coupled receptor (GPCR) small molecule agonists, calcium flux assay: HEK293 wild type cell line counter screen (AID 1920065). Note: potency is the fitted concentration of half-maximal effect. The gist of the method:
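Non-specific calcium responders were flagged by adding DMSO-dissolved compounds to dye-loaded cells and reading 480/540 nm fluorescence each second for 3 min; ATP served as positive control.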
(In general: A change in cytosolic calcium serves as a functional read-out for many receptors and channels.)

Test [6] is described as follows: p53 small molecule agonists, cell-based qHTS assay with human liver microsomes: qHTS cell viability counter screen (AID 1963579). Note: nearly all actives have a fitted effect of over 45% in size. The gist of the method: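 Cytotoxicity counter screen: p53RE-bla, 4,000 cells/well; 5 h settle, 37 C/5% CO2; cpd + HLM 0.5 mg/mL + NADPH 0.5 mg/mL (final); 16 h, 37 C; CellTiter-Glo, 30 min RT, luminescence.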
Test [7] is described as follows: p53 small molecule agonists, cell-based qHTS assay with rat liver microsomes: qHTS cell viability counter screen (AID 1963580). Note: nearly all actives have a fitted effect of over 45% in size. The gist of the method: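 Luminescent ATP readout (CellTiter-Glo, 30 min at room temperature) reports viability of p53RE-bla HCT-116 cells after 16 h at 37 C with test compounds under metabolic activation by rat liver microsomes and NADPH at 0.5 mg/mL final each.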

Test [8] concerns the target 5-hydroxytryptamine receptor 2A (Homo sapiens) (UniProt P28223). As to the kind of experiment: 5-hydroxytryptamine receptor 2A (HTR2A) small molecule antagonists, cell-based qHTS assay (AID 1963586). Note: nearly all actives have a fitted effect of over 45% in size. The method, boiled down: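 CHO cells stably expressing human HTR2A were plated for 18 h at 37 C, then loaded with calcium dye for 1 h. Compounds were preincubated 5 min at room temperature before DOI (4 nM solution) was added. Kinetic fluorescence was read for 3 min.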

For test [9] the target is unchanged. As to the kind of experiment: 5-hydroxytryptamine receptor 2A (HTR2A) small molecule agonists, cell-based qHTS assay (AID 1963587). Note: nearly all actives have a fitted effect of over 30% in size. The gist of the method: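 HTR2A-CHO cells, plated 18 h at 37 C/5% CO2, dye-loaded 1 h at 37 C; compounds in DMSO added by pin tool (agonist mode). Intracellular calcium flux read as kinetic fluorescence on FDSS over 2 min at 1 s intervals.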

For test [10], the target named is Muscarinic acetylcholine receptor M1 (Homo sapiens) (UniProt P11229). The test is described as follows: Cholinergic receptor muscarinic 1 (CHRM1) small molecule antagonists, cell-based qHTS assay (AID 1963588). Note: nearly all actives have a fitted effect of over 40% in size. The gist of the method:
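Compounds were tested at 15 concentrations in three independent runs. Dye-loaded CHRM1-CHO cells were exposed 5 min at room temperature before stimulation by acetylcholine added at 50nM. Intracellular calcium was read kinetically on FDSS for 3 min.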

Test [11] has the same target. The test is described as follows: Cholinergic receptor muscarinic 1 (CHRM1) small molecule agonists, cell-based qHTS assay (AID 1963589). Note: nearly all actives have a fitted effect of over 35% in size. The method, boiled down: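 qHTS, 15-point titration, 3 independent runs: compounds pin-transferred onto dye-loaded CHRM1-CHO cells (human M1), calcium fluorescence followed every second to detect agonism.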
Test [12] can be described thus: cAMP Responsive Elements (CRE) small molecule agonists, cell-based qHTS assay (AID 1963590). The gist of the method:
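Quantitative HTS for CRE agonists: HEK 293T CRE-bla cells, overnight plating, 3 h compound incubation at 37 C/5% CO2, then 2 h room-temperature LiveBLAzer B/G FRET substrate loading.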

The nature of test [13]: cAMP Responsive Elements (CRE) small molecule antagonists, cell-based qHTS assay (AID 1963591; active = well fitted inhibition curve with a large enough effect in the signal ratio in the repeat runs, not every such curve was filed as active; the % refers to the signal ratio). The method, boiled down:
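Fluorescence intensity from cleaved LiveBLAzer B/G substrate (2 h, room temperature) quantified CRE-bla activity in HEK 293T cells exposed 3 h to compound with 0.25 uM final NKH477.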

Test [14] deals with Beta-2 adrenergic receptor (Homo sapiens) (UniProt P07550). As to the kind of experiment: Adrenergic beta2 receptor (ADRB2) small molecule antagonists, cell-based qHTS assay (AID 1963592). Note: series mostly up to about 92 µM; nearly all actives have a fitted effect of over 50% in size. The gist of the method: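 Assay format: CHO-ADRB2 cells, 18-20hr seeding at 37C/5% CO2, then compound plus 1nM isoproterenol agonist mix for 0.5hr RT. Homogeneous time-resolved fluorescence cAMP detection after 1hr, expressed as 665/615 nm ratio.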

Test [15] has the same target. As to the kind of experiment: Adrenergic beta2 receptor (ADRB2) small molecule agonists, cell-based qHTS assay (AID 1963593).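 Note: CHO cells stably overexpressing human ADRB2.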 The gist of the method:
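CHO cells stably over-expressing ADRB2 were plated overnight at 37C, then dosed with compounds plus a stimulation mix containing 100uM IBMX and 25uM Ro-20-1724 for 0.5hr at room temperature. cAMP was measured by HTRF competition, 1hr.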

Test [16] addresses D(2) dopamine receptor (Homo sapiens) (UniProt P14416). As to the kind of experiment: Dopamine D2 receptor (DRD2) small molecule antagonists, cell-based qHTS assay (AID 1963595; active = well fitted inhibition curve with a large enough effect in the signal ratio in the repeat runs, with a control signal flat; the % refers to the signal ratio). The gist of the method:
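Antagonism was scored as restored cAMP in HEK293-DRD2 cells. These cells were stimulated with 200 nM NKH477 and 12 nM quinpirole for 30 min at room temperature, in the presence of 0.1 mM Ro20-1724.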

The nature of test [17]: p53 small molecule agonists, cell-based qHTS assay: qHTS cell viability counter screen (AID 1963581). Note: nearly all actives have a fitted effect of over 45% in size. The method, boiled down:
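Multiplexed with the reporter read, a CellTiter-Glo step (30 min, room temperature) gauges ATP-based viability of HCT-116 p53RE-bla cells after 16 h compound incubation at 37 C.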

Test [18] addresses D(2) dopamine receptor (Homo sapiens) (UniProt P14416). The test is described as follows: Dopamine D2 receptor (DRD2) small molecule agonists, cell-based qHTS assay (AID 1963594). Note: nearly all actives have a fitted effect of over 35% in size. The gist of the method: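 HEK293 cells stably expressing DRD2 were cultured 24 h at 37 C, then given Ro20-1724 (0.1 mM final) and compounds for 10 min at room temperature. NKH477 (200nM) was then added for 30 min. cAMP was read by HTRF.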

Beta-2 adrenergic receptor (Homo sapiens), sequence (P07550 whole entry, looked up): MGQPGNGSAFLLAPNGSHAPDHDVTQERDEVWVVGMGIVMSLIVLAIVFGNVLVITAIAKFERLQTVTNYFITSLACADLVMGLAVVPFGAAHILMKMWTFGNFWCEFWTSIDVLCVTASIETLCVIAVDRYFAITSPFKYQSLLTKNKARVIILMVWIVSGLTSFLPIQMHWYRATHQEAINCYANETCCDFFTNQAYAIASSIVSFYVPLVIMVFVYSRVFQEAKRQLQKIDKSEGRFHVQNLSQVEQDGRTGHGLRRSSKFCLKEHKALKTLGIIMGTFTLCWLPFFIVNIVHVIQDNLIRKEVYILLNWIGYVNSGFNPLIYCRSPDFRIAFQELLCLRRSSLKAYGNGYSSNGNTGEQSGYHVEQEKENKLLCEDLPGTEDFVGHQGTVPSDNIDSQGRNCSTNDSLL
D(2) dopamine receptor (Homo sapiens), sequence (P14416 whole entry, looked up): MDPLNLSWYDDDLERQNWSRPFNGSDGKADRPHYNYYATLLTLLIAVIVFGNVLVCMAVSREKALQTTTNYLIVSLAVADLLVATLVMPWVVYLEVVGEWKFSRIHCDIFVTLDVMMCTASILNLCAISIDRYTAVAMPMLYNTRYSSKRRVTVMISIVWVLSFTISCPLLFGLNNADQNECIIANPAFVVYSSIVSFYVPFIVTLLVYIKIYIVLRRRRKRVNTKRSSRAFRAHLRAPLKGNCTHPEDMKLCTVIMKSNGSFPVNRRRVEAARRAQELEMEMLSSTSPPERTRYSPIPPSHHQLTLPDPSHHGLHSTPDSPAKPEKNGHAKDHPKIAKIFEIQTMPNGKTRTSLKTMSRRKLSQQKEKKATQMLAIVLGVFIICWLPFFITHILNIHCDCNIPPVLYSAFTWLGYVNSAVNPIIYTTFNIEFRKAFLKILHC
Muscarinic acetylcholine receptor M1 (Homo sapiens), sequence (P11229 whole entry, looked up): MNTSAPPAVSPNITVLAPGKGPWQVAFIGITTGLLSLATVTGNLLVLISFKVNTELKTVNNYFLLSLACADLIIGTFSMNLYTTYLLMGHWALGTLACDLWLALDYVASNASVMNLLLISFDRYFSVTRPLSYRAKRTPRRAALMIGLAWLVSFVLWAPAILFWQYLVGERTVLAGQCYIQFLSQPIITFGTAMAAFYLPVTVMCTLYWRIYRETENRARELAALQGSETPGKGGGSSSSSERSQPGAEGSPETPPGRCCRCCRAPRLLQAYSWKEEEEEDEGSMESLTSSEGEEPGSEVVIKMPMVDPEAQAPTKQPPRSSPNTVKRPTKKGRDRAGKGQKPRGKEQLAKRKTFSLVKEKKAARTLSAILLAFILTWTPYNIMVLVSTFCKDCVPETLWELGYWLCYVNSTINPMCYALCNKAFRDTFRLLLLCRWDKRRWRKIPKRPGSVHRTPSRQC
Gonadotropin-releasing hormone receptor (Homo sapiens), sequence (P30968 whole entry, looked up): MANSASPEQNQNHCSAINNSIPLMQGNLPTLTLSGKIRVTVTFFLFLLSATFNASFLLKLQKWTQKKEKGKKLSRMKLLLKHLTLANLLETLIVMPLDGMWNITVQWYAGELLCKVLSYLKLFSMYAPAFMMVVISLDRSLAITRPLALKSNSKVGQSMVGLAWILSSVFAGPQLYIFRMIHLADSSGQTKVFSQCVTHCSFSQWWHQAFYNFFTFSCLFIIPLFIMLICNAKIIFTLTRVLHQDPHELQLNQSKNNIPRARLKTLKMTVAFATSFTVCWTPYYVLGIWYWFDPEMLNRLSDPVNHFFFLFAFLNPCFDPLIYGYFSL
5-hydroxytryptamine receptor 2A (Homo sapiens), sequence (P28223 whole entry, looked up): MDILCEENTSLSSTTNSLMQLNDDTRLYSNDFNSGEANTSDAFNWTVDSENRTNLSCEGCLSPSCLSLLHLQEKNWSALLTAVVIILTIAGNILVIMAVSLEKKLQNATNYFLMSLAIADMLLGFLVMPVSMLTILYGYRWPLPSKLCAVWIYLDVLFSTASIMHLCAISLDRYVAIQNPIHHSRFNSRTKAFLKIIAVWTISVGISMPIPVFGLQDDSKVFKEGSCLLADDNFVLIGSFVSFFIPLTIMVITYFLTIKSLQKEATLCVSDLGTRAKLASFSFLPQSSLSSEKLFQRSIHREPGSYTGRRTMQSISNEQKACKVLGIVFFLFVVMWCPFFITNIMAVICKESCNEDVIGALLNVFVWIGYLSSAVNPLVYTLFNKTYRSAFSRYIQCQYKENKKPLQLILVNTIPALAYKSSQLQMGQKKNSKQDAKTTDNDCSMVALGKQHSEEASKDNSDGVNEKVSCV
KiSS-1 receptor (Homo sapiens), sequence (Q969F8 whole entry, looked up): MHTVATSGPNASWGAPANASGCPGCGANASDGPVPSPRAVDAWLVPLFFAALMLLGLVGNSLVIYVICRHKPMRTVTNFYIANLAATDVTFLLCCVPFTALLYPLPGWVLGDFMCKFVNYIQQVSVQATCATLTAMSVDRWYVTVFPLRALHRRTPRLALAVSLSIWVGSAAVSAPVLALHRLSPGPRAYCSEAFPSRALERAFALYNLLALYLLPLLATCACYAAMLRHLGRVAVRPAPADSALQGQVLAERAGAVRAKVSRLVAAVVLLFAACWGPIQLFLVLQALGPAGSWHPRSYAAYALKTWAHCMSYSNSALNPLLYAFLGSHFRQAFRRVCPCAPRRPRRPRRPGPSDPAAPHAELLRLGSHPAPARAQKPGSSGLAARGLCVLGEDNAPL

Consider `CC(COCC(C)OC(=O)c1ccccc1)OC(=O)c1ccccc1` (centres undefined), for which the Potency entry in test [1], in [2], in test [3], in test [4], in [5] and in test [6] was “inactive” throughout. The Potency entry in test [7], in test [8], in test [9], in [10], in test [11] and in test [12] was “inactive” in each case. The Potency entry in test [13], in [14], in test [15] and in [16] was “inactive” each time.

Take `C[N+](C)(C)CCO`: the Potency result in [1], in test [2], in test [3], in test [4], in test [5] and in test [6] was “inactive” in each case. Further, the Potency result in test [7], in [17], in test [12], in test [13], in test [14] and in test [15] was “inactive” in each case. Also, the Potency result in [18] and in test [16] was “inactive” throughout.

On to `Cn1cnc2c1c(=O)[nH]c(=O)n2C`, for which the Potency entry in [1], in test [2], in test [3], in test [4], in test [5] and in [6] was “inactive” in each case. For the same compound, the Potency result in [17], in [8], in [9], in test [10], in [11] and in test [12] was “inactive” in each case. Besides, the Potency entry in test [13], in test [15], in test [18] and in [16] was “inactive” throughout.

Regarding `c1ccc2c(c1)-c1cccc3c1c-2cc1ccccc13`, the Potency result in [1], in [3], in test [4], in [5], in test [6] and in test [7] was “inactive” each time. Also, the Potency entry in [8], in test [9], in [10], in [11], in test [12] and in test [14] was “inactive” in each case. In addition, the Potency entry in [18] and in test [16] was “inactive” each time. In addition, the Potency in [2] is 23.8 µM (active) and 21.7 µM (active).

With `CN(C)c1cccc(O)c1`, the Potency result in test [1], in test [3], in test [4], in [5], in test [6] and in test [17] was “inactive” in each case. Besides, the Potency entry in test [8], in test [9], in [10], in test [11], in test [12] and in [13] was “inactive” in each case. Further, the Potency entry in test [14], in test [15], in [18] and in test [16] was “inactive” in each case. Also, in test [2], the Potency is 43.9 µM (active) and inactive.

Consider `OC[C@H]1O[C@@](CO)(O[C@H]2O[C@H](CO)[C@@H](O)[C@H](O)[C@H]2O)[C@@H](O)[C@@H]1O`, for which the Potency result in test [1], in test [2], in test [3], in test [4], in test [5] and in test [6] was “inactive” each time. Also, the Potency result in [17], in test [8], in [9], in test [10], in test [11] and in [12] was “inactive” each time. Besides, the Potency entry in test [13], in test [14], in test [18] and in test [16] was “inactive” in each case.

Consider `O=C1OC2(c3ccc(O)cc3Oc3cc(O)ccc32)c2ccccc21`, for which the Potency in test [1] was 9.44 µM (active); in test [3], 389 nM (active) and 1.9 µM (active); in test [4], 550 nM (active) and 2.39 µM (active); in [5] it was 1.74 µM (active) and 3.38 µM (active). Further, the Potency result in test [2], in [7], in test [17], in [14], in test [15] and in [18] was “inactive” in each case.

For the origin of these results see PubChem BioAssay (Tox21).
